In PubChem BioAssay (NCATS):
Inconclusive results are not listed. Values without a mark were called inactive. Calls of active or inactive are those of the source. The call rests on the fitted dose curve; in most records, active means well fitted inhibition curve with a large enough effect; inconclusive means small, poorly fitted or top-dose-only effect; inactive means flat fitted curve, though single readings scatter.

experiment: P-glycoprotein substrates identified in KB-8-5-11 adenocarcinoma cell line, qHTS therapeutic library screen (AID 1346987); settings: KB-8-5-11 (P-gp overexpressing) viability, CellTiter-Glo, 72 h; series mostly up to 44.5 µM; activity change, negative = cytotoxicity: at the top concentration; further: nearly all actives have a fitted effect of over 65% in size
Outline: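 Human cervical adenocarcinoma KB-8-5-11 cells, selected in colchicine to over-express P-gp and assayed without it, were exposed for 72 h to titrated compounds. An ATP-based luminescent viability signal gave AC50.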
On the % scale 0 is the no-effect control and ±100 the full control effect; potency means the concentration at half of the fitted maximal effect.

SMILES	activity change, negative = cytotoxicity	outcome	Potency
CC(C)C[C@H](CC(=O)NO)C(=O)N[C@H](C(=O)N[C@@H](C)C(=O)NCCN)C(C)(C)C	2.84% [at 9.29 µM]		
COC1/C=C/C(C)(O)C(SCC(N)C(=O)O)CC(=O)OC(C)C(C)CC/C=C/1C (centres undefined)	6.14% [at 17.3 µM]		
CCOCc1nc2c(N)nc3ccccc3c2n1CC(C)(C)O	-14.9%		
COc1ccc(/C=C/C(=O)O[C@@H]2[C@@H](O)[C@@H](O)[C@H](O[C@@H]3C=C(CO)[C@H]4[C@H](O[C@@H]5O[C@H](CO)[C@@H](O)[C@H](O)[C@H]5O)OC=C[C@H]43)O[C@H]2C)cc1O		inactive [at 17.3 µM]	
N[C@H]1Cc2ccccc2N(O)C1=O	-9.03%		
CC(Nc1ncnc2nc[nH]c12)c1cc2cccc(Cl)c2c(=O)n1-c1ccccc1 (centres undefined)	-1.75%		
C[C@@H]1O[C@@H](OC[C@H]2O[C@@H](Oc3cc(O)cc4c3C(=O)C(O)(Cc3ccc(O)cc3)O4)[C@H](O)[C@@H](O)[C@@H]2O)[C@H](O)[C@H](O)[C@H]1O (some centres undefined)		inactive [at 17.3 µM]	
COc1cc(C)c(C(=O)Oc2cc(C)c(C(=O)Oc3cc(C)c(C(=O)NC(C)C(=O)O)c(O)c3)c(O[C@@H]3O[C@H](CO)[C@@H](O)[C@H](O)[C@H]3OC(C)=O)c2)c(OC)c1 (some centres undefined)	9.86% [at 17.3 µM]		
C/C=C1\[C@H](O[C@@H]2O[C@H](CO)[C@@H](O)[C@H](O)[C@H]2O)OC=C2C(=O)OCCc3ccc(O)c(c3)Oc3ccc(cc3)CCOC(=O)C[C@H]21	-6.93% [at 17.3 µM]		
CCC(C)C(=O)OC1CC(C)C=C2C=CC(C)C(CCC(O)CC(O)CC(=O)O)C21 (centres undefined)	-12.7% [at 17.3 µM]		
C=C1CCC2C(C)(C)C(O)CCC2(C)C1CCC(C)CCO (centres undefined)	-19.3%		
C[C@@H]1O[C@@H](O[C@H]2[C@H](O)[C@@H](O)[C@H](OC3CCC4(C)C5CCC(C)(C(CO)OC6OC(CO)C(O)C(O)C6O)CC5=CCC4C3(C)C)O[C@@H]2CO)[C@H](O)[C@H](O)[C@H]1O (some centres undefined)		inactive [at 17.3 µM]	
COC(=O)C1=CO[C@@H](O[C@@H]2O[C@H](CO)[C@@H](O)[C@H](O)[C@H]2O)[C@H]2[C@@H]1CC(OC)O[C@@H]2C (some centres undefined)		inactive [at 17.3 µM]	
Cc1ccc(NC(=O)C(=O)NC2CC(C)(C)NC(C)(C)C2)cc1	1.61%		
C[C@@H]1O[C@@H](O[C@H]2[C@H](OC(=O)[C@]34CCC(C)(C)C[C@H]3C3=CCC5[C@@]6(C)C[C@H](O)[C@H](O[C@@H]7O[C@H](CO)[C@@H](O[C@H]8OC[C@](O)(CO)[C@H]8O)[C@H](O)[C@H]7O)[C@@](C)(CO)C6[C@H](O)C[C@@]5(C)[C@]3(C)C[C@H]4O)OC[C@H](O)[C@@H]2O)[C@H](O)[C@H](O)[C@H]1O[C@@H]1OC[C@@H](O)[C@H](O[C@@H]2OC[C@](O)(CO)[C@H]2O)[C@H]1O (some centres undefined)	9.78% [at 9.29 µM]		
CCCCc1ccc(C(=O)Nc2cc(-c3ccc(Cl)cc3)nn2-c2ccc(Cl)cc2)cc1	-18.2%		
O=C(c1ccc(/C=C/c2n[nH]c3ccccc23)cc1)N1CCNCC1			6.51 µM (active)
C/C(=C\C=C\C(C)C1CCC2(C)C3CCC4C(C)(C)C(=O)CCC45CC35CCC12C)C(=O)O (centres undefined)	8.34% [at 17.3 µM]		
CC1CC(C(O)C(C)(C)O)OC2CC3(C)C4(C)CCC5C(C)(C)C(=O)CCC5(C)C4CCC3(O)C12O (centres undefined)	-1.42% [at 17.3 µM]		
CN1C2CCC1CC(OC(=O)[C@H](CO)c1ccccc1)C2 (some centres undefined)	1.52%		
N[C@@]1(C(=O)O)CC[C@H]2[C@H](C(=O)O)[C@H]21		inactive	
COc1cc(O)cc(C)c1C(=O)OC1C(CO)OC(OC2C(O)C(O)C(O)C(O)C2O)C(O)C1O (centres undefined)		inactive [at 17.3 µM]	
Cn1cncc1C(N)(c1ccc(Cl)cc1)c1ccc2c(c1)c(-c1cccc(Cl)c1)cc(=O)n2C (centres undefined)			3.26 µM (active)
CC1(C)CC[C@]2(C(=O)O[C@@H]3O[C@H](CO)[C@@H](O)[C@H](O)[C@H]3O)CC[C@]3(C)C(=CCC4[C@@]5(C)CC[C@H](O[C@@H]6O[C@H](C(=O)O)[C@@H](O)[C@H](O)[C@H]6O)[C@@](C)(CO)C5CC[C@]43C)C2C1 (some centres undefined)	-4.65% [at 9.29 µM]		
